From PubChem BioAssay come the findings set out here.

Several values for one entry are separate records, joined by “and”; a condition that tells them apart may be missing. Identical values can stand only once. Records with an inconclusive call do not appear. Activity calls are given as the source filed them.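 How the source made its calls, unless noted: active means normalized viability below 100% at a tested concentration; inactive means the rest.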

Assay [1] is described as follows: growth inhibition of DIPG glioma cells, dose response, cell-based, SU-DIPG-XVII, MIPE5.0, CellTiter-Glo, qHTS (AID 1347060; cut-off not given, nearly all actives have AC50 up to about 26 µM;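 on AC50: cells exposed to compound for 48 hours before viability readout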). Particulars: SU-DIPG-XVII viability, CellTiter-Glo ATP luminescence. (In general: ATP-based viability assays read luminescence as a measure of living cells.)
Assay [2] in a line: growth inhibition of DIPG glioma cells, dose response, cell-based, SU-DIPG-XIII, MIPE4.0, CellTiter-Glo, qHTS (AID 1347061; cut-off not given, nearly all actives have AC50 up to about 37 µM;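 further: cells exposed to compound for 48 hours before readout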). Particulars: SU-DIPG-XIII viability, CellTiter-Glo ATP luminescence.
Assay [3] in a line: growth inhibition of DIPG glioma cells, dose response, cell-based, JHH-DIPG-1, MIPE4.0, CellTiter-Glo, qHTS (AID 1347062; cut-off not given, nearly all actives have AC50 up to about 27 µM;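 on AC50: cells exposed to compound for two days before readout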). Particulars: JHH-DIPG-1 viability, CellTiter-Glo ATP luminescence.
A short description of assay [4]: growth inhibition of DIPG glioma cells, dose response, cell-based, SU-DIPG-IV, MIPE4.0, CellTiter-Glo, qHTS (AID 1347063; cut-off not given, nearly all actives have AC50 up to about 30 µM;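 further: compound exposure lasted 48 hours before the viability readout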). Particulars: SU-DIPG-IV viability, CellTiter-Glo ATP luminescence.
Assay [5] is described as follows: growth inhibition of DIPG glioma cells, dose response, cell-based, SU-DIPG-XIII, MIPE5.0, CellTiter-Glo, qHTS (AID 1347064; cut-off not given, nearly all actives have AC50 up to about 23 µM;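 on AC50: cells exposed to compound for 48 hours before the viability read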). Particulars: SU-DIPG-XIII viability, CellTiter-Glo ATP luminescence.
The nature of assay [6]: viability loss in pontine glioma line – cell-based, SU-DIPG-XXV, MIPE5.0, CellTiter-Glo, qHTS, dose response (AID 1347065; cut-off not given, nearly all actives have AC50 up to about 26 µM;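 further: cells exposed to compound for 48 hours before ATP readout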). Particulars: CellTiter-Glo ATP luminescence.
Assay [7] can be described thus: JHH-DIPG-1 glioma cell viability, MIPE5.0 library, CellTiter-Glo luminescence, qHTS (AID 1347067; cut-off not given, nearly all actives have AC50 up to about 26 µM;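 further: cells exposed to compound for 48 hours before readout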). Particulars: JHH-DIPG-1 glioma viability, CellTiter-Glo ATP luminescence.
Assay [8] in a line: modifiers of HSF1 nuclear foci, imaging, Selleck Cancer Library (AID 1347162; in the data active means plate-normalised HSF1 focus index below about 0.46). Particulars: human cells, at 10 µM; SSMD: measured here: HSF1 foci SSMD mean; cell count: measured here: cell number; plate-normalised HSF1 focus index: stronger effect = lower value.
The nature of assay [9]: SU-DIPG-XXV glioma cell viability, MIPE5.0 library, qHTS (AID 1347068; cut-off not given, nearly all actives have IC50 up to about 30 µM;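 on IC50: cells exposed to compound for 48 hours before viability readout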).
Assay [10] can be described thus: SU-DIPG-VI glioma cell viability, MIPE4.0 library, CellTiter-Glo luminescence, qHTS (AID 1347066; cut-off not given, nearly all actives have AC50 up to about 30 µM;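 further: cells exposed to compound for 48 hours before readout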). Particulars: CellTiter-Glo ATP luminescence.
Assay [11] in a line: sensitizers of A549 cells to miR-34 induction, primary screen, imaging, A549 dox-inducible miR-34, nuclei and caspase counts (AID 1347080;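 active means compounds whose cell count with miR-34 switched on is under 0.7 times the count with it off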). Particulars: A549 miR-34 inducible, Hoechst nuclei count, 48 h.
Assay [12] can be described thus: ovarian cancer cell viability with rucaparib, profiling panel, oncology-focused library, rucaparib conditional (AID 1508598). Particulars: patient-derived ovarian cancer cells, CellTiter-Glo viability, 144 h, stronger effect = lower value.

By AC50 is commonly meant the concentration giving half of the maximal activity seen. As a reminder, the IC50 is the concentration needed to halve the response being measured. As a reminder, the viability is a read-out of living cells in per cent, often relative to untreated cells.

Turning to `O=C(/C=C/c1cccnc1)NCCCCC1CCN(C(=O)c2ccccc2)CC1`, the AC50 in [1] was 11.8 nM (active); in assay [2], 16.6 nM (active); in [3] it was 4.18 nM (active); in [4], 20.9 nM (active); in assay [5] it was 1.86 nM (active); in assay [6] it was 4.68 nM (active). Also, the AC50 in [7] is 4.17 nM (active). In [8], the SSMD is 1.27. Also, the cell count in [8] came out at 7280. For the same compound, the plate-normalised HSF1 focus index in [8] was 1.05 (inactive).

Take `Cc1nc(N)ncc1-c1nc(N2CCOCC2)c2sc(C(C)(C)O)cc2n1`: the AC50 in assay [1] was 1660 nM (active); in assay [2], 7430 nM (active); in assay [3], 1320 nM (active); in assay [4] it was 332 nM (active); in assay [5] it was 3320 nM (active); in assay [6] it was 1050 nM (active). Also, the IC50 in assay [9] was 4680 nM (active).

`C[Se]CCC(N)C(=O)O` (stereo unspecified): the outcome in [1], in assay [2], in assay [3], in assay [4], in assay [5] and in assay [10] was inactive. The outcome in assay [7] and in [9] was inactive.

Regarding `CC(/C=C/C(=O)NO)=C\[C@@H](C)C(=O)c1ccc(N(C)C)cc1`, the AC50 in [1] was 332 nM (active); in assay [2], 7430 nM (active); in assay [3], 1480 nM (active); in assay [4], 590 nM (active); in assay [5], 209 nM (active); in assay [6] it was 372 nM (active). Moreover, in [7], the AC50 is 525 nM (active). For the same compound, the fold change in assay [11] (stronger effect = lower value, cell number ratio, induced over uninduced) was 0.973 (inactive) and 1 (inactive); in assay [11] (measured here: relative caspase fold change +Dox/-Dox), 1.51 and 0.994. Further, the cell count is 926 and 1160 in assay [11] (measured here: total cells with miR-34 induction, stronger effect = lower value); 952 and 1150 in [11] (measured here: total cells without miR-34 induction); 7010 in [8]. The SSMD in assay [8] is -1.78. Moreover, the plate-normalised HSF1 focus index in assay [8] is 0.921 (inactive). Moreover, the viability in [12] (at 0.000305 µM, OCI-C5x cells, with rucaparib 10 µM, 100% = cells with rucaparib alone) was 111% (inactive); in [12] (at 0.000305 µM, OCI-C5x cells, without rucaparib) it was 91.4% (active); in assay [12] (at 0.000305 µM, OCI-P5x cells, with rucaparib 20 µM, 100% = cells with rucaparib alone) it was 77.4% (active); in assay [12] (at 0.000305 µM, OCI-P5x cells, without rucaparib) it was 83.4% (active); in [12] (at 0.00122 µM, OCI-C5x cells, with rucaparib 10 µM, 100% = cells with rucaparib alone), 117% (inactive); in assay [12] (at 0.00122 µM, OCI-C5x cells, without rucaparib), 102% (inactive). Also, the viability in assay [12] (at 0.00122 µM, OCI-P5x cells, with rucaparib 20 µM, 100% = cells with rucaparib alone) is 82.5% (active); in assay [12] (at 0.00122 µM, OCI-P5x cells, without rucaparib), 83.5% (active); in assay [12] (at 0.00488 µM, OCI-C5x cells, with rucaparib 10 µM, 100% = cells with rucaparib alone), 107% (inactive); in assay [12] (at 0.00488 µM, OCI-C5x cells, without rucaparib), 105% (inactive); in [12] (at 0.00488 µM, OCI-P5x cells, with rucaparib 20 µM, 100% = cells with rucaparib alone) it was 75.8% (active); in assay [12] (at 0.00488 µM, OCI-P5x cells, without rucaparib) it was 89.8% (active). Also, the viability was 115% (inactive) in [12] (at 0.0195 µM, OCI-C5x cells, with rucaparib 10 µM, 100% = cells with rucaparib alone); 109% (inactive) in assay [12] (at 0.0195 µM, OCI-C5x cells, without rucaparib); 81.7% (active) in [12] (at 0.0195 µM, OCI-P5x cells, with rucaparib 20 µM, 100% = cells with rucaparib alone); 76.1% (active) in assay [12] (at 0.0195 µM, OCI-P5x cells, without rucaparib); 42.3% (active) in assay [12] (at 0.0781 µM, OCI-C5x cells, with rucaparib 10 µM, 100% = cells with rucaparib alone); 17.8% (active) in assay [12] (at 0.0781 µM, OCI-C5x cells, without rucaparib). In addition, the viability is 50.3% (active) in [12] (at 0.0781 µM, OCI-P5x cells, with rucaparib 20 µM, 100% = cells with rucaparib alone); 51.8% (active) in [12] (at 0.0781 µM, OCI-P5x cells, without rucaparib); 8.25% (active) in assay [12] (at 0.313 µM, OCI-C5x cells, with rucaparib 10 µM, 100% = cells with rucaparib alone); 6.7% (active) in assay [12] (at 0.313 µM, OCI-C5x cells, without rucaparib); 13% (active) in assay [12] (at 0.313 µM, OCI-P5x cells, with rucaparib 20 µM, 100% = cells with rucaparib alone); 12.1% (active) in [12] (at 0.313 µM, OCI-P5x cells, without rucaparib). Further, the viability in [12] (at 1.25 µM, OCI-C5x cells, with rucaparib 10 µM, 100% = cells with rucaparib alone) was 4.57% (active); in assay [12] (at 1.25 µM, OCI-C5x cells, without rucaparib), 4.64% (active); in assay [12] (at 1.25 µM, OCI-P5x cells, with rucaparib 20 µM, 100% = cells with rucaparib alone), 2.76% (active); in assay [12] (at 1.25 µM, OCI-P5x cells, without rucaparib) it was 2.28% (active); in assay [12] (at 5 µM, OCI-C5x cells, with rucaparib 10 µM, 100% = cells with rucaparib alone) it was 5% (active); in [12] (at 5 µM, OCI-C5x cells, without rucaparib), 4.88% (active). The viability in assay [12] (at 5 µM, OCI-P5x cells, with rucaparib 20 µM, 100% = cells with rucaparib alone) was 0.994% (active); in assay [12] (at 5 µM, OCI-P5x cells, without rucaparib) it was 1.21% (active).
